Results filed as inconclusive are left out. The source made the active and inactive calls. The call rests on the fitted dose curve; in most records, active means well fitted inhibition curve with a large enough effect; inconclusive means small, poorly fitted or top-dose-only effect; inactive means flat fitted curve, though single readings scatter.
The compounds below were run on HACAT (assay: qHTS assay to identify novel small-molecules to repurpose for Merkel cell carcinoma treatment (AID 1296009; further: nearly all actives have a fitted effect of over 60% in size)). Conditions: MCC and control cell lines, CellTiter-Glo viability, 72 h; at 44.8 µM (top of the series) unless noted.
Outline: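 qHTS format: cells treated with library compounds in DMSO across 8 (NPC) or 11 (MIPE) concentrations. Readout after 72 hr at 37 degree celsius was CellTiter-Glo luminescence.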
`CC(=O)OC(C)(C)/C=C/C(=O)C(C)(O)C1C(O)CC2(C)C3CC=C(C(C)(C)C(=O)O)C(CC(=O)O)C3(C)C(=O)CC12C` (centres undefined) was tested, and the outcome was “inactive [at 17.4 µM]”. For `Cc1cccc(-c2[nH]ncc2-c2ccnc3ccccc23)n1`, the outcome was “inactive”. In the case of `Cc1[nH]c(/C=C2\C(=O)Nc3ccc(S(=O)(=O)N(C)c4cccc(Cl)c4)cc32)c(C)c1C(=O)N1CCN(C)CC1`, the outcome is reported as “inactive”. `N#Cc1ccc(O[C@@H]2c3ccccc3C[C@H]2N2CCC[C@@H](N)C2)c(Cl)c1` was tested, and the outcome was “inactive”. With `O=S(=O)(Nc1cc(Cl)c(Oc2cnc3ccccc3c2)c(Cl)c1)c1ccc(Cl)cc1Cl` the outcome was “inactive”. In the case of `Cc1cc2c(F)c(Oc3ncnn4cc(OCC(C)OC(=O)C(C)N)c(C)c34)ccc2[nH]1` (centres undefined), the outcome is reported as “inactive”. For `COc1cc(C[C@H]2C(=O)OC[C@@H]2Cc2ccc(OC)c(OC)c2)ccc1O`, the outcome was “inactive”. In the case of `CC(=O)C1=C(O)C=C2Oc3c(C(C)=O)c(O)c(C)c(O)c3[C@]2(C)C1=O`, the outcome is reported as “inactive”. With `O=C1NC(=O)C(c2cnc3ccccn23)=C1c1cn2c3c(cc(F)cc13)CN(C(=O)N1CCCCC1)CC2` the outcome was “inactive”.

— PubChem BioAssay (NCATS)
